Data: PubChem BioAssay (NCI)
Several values for one entry are separate records, joined by “and”; a condition that tells them apart may be missing. Equal values may be shown once. This is part of a sample that, as a whole, favours compounds with a hit. Of some 83,000 tested, about 20% had one in any assay.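 Plates (96-well) were seeded with cells, treated with compound at one concentration, and incubated for 48 hours before percent growth was determined.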 Activity calls are given as the source filed them. The calls were made as follows: active = growth percent below 10; inactive = the rest.

System: MDA-MB-468 breast
Test: NCI-60 one-dose screen, 48 h (100 = growth as untreated, 0 = no growth, -100 = all killed)
Settings: 10 µM unless noted

Row | SMILES | growth
1 | COc1ccc2c(c1)Nc1ccccc1S2 | 104% (inactive)
2 | Cn1c2ccccc2c2ccccc21 | 101% (inactive)
3 | O=S(=O)(NCCNc1cc(-c2c(-c3cccc(O)c3)nc3sccn23)ccn1)c1ccc(Cl)cc1 | 51.5% (inactive)
4 | O=C1C(=O)c2ccccc2C(O)=C1CCCc1ccc(C2CCCCCC2)cc1 | 5.94% (active)
5 | CC(=O)c1cc(C(=O)c2ccc3c(c2)Sc2ccccc2N3)c2cc(C)ccn12 | -3.41% (active)
6 | O=C(O)CNS(=O)(=O)c1ccc(Oc2ccc(S(=O)(=O)NCC(=O)O)cc2)cc1 | 107% (inactive)
7 | COc1ccc(C2CC(c3cc(OC)c(OC)c(OC)c3)=NN2C(C)=O)cc1OCC(=O)Nc1nc2ccc(C(F)(F)F)cc2s1 (stereo unspecified) | 84.1% (inactive)
8 | COc1ccc(C/C(C)=C(\c2ccc(Cl)cc2)c2ccc(OCCN3CCCCCC3)cc2)cc1 | 70.9% (inactive)
9 | COc1ccc(Nc2[nH]n3c(=O)cc(-c4ccccc4)nc3c2C(=O)Nc2ccc(C)cc2)c(OC)c1 | 58.6% (inactive)
10 | COc1ccc(NC(=O)Nc2ccc(-c3ccc(OC)c(OC)c3)nc2C)cc1 | 83% (inactive)
11 | CC1(C)N=C(N)N=C(N)N1c1ccc(S(=O)(=O)Nc2nccs2)cc1 | 103% (inactive)
12 | CCCCCCCCCCCC[n+]1ccc(CCCCCCCCC)cc1 | -53.8% (active)
13 | O=C(Nc1cccc(Cn2c(=O)[nH]c3ccc(Oc4ncccn4)cc3c2=O)c1)c1cc(Cl)cc(Cl)c1 | 50.5% (inactive)
14 | NS(=O)(=O)N(c1cc(C(F)(F)F)cc(C(F)(F)F)c1)C1CCN(Cc2ccc(C(F)(F)F)cc2)CC1 | -42.5% (active)
15 | CC1(O)CCCCC1O (stereo unspecified) | 108% (inactive)
16 | COc1ccc2c(c1)c(C(=O)c1nc(-c3cn(C)c4ccccc34)no1)cn2C | 108% (inactive)
17 | CN1CCN(c2ccc3nc(-c4cc(C(C)(C)C)c(O)c(C(C)(C)C)c4)[nH]c3c2)CC1 | 65.4% (inactive)
18 | O=[N+]([O-])c1ccc(NC2CCCCC2)nc1 | 110% (inactive) and 99.8% (inactive)

Row | SMILES | growth
19 | CCN(CC)CCC(CNc1ccnc2cc(Cl)ccc12)c1ccc(O)cc1 (stereo unspecified) | 81.1% (inactive)
20 | COc1ccc(-c2nc(N/N=C/c3ccco3)nc(N3CCOCC3)c2C#N)cc1 | 36% (inactive)
21 | C#CCOc1ccccc1C(Nc1ccccc1)c1nnnn1C1CCCCC1 (stereo unspecified) | 93.7% (inactive)
22 | Cc1ccc(C(=O)Nc2cccc(F)c2)cc1NC(=O)C1(c2ncnc3[nH]ccc23)CC1 | 85.8% (inactive)
23 | S=c1[nH]ccn1-c1c(Cl)cccc1Cl | 110% (inactive)
24 | COc1ccccc1NC(=O)C1=C(C)NC(C)=C(C(=O)Nc2ccccc2OC)C1c1cccc([N+](=O)[O-])c1 | 74.3% (inactive)
25 | CCNCCNc1cc(C2CCCCC2)c(C#N)c2nc3ccccc3n12 | -45.3% (active)
26 | Cc1ccc(NC(=O)Nc2cccnc2)cc1NC(=O)Nc1cccnc1 | 71% (inactive)
27 | C=C(CNCCc1ccc(O)cc1)[C@@H]1CC[C@]2(CO)CC[C@]3(C)[C@H](CC[C@@H]4[C@@]5(C)CCC(=O)C(C)(C)[C@@H]5CC[C@]43C)[C@@H]12 | 8.97% (active)
28 | C#Cc1cccc(NC(=O)Nc2cccc(N=C=S)c2)c1 | 106% [8.25 µM] (inactive)
29 | Cc1ccc(N=c2nc3sc4c(C)ccc(C)c4n3c(N)c2C#N)cc1 | 115% (inactive)
30 | COc1ccc(NC(=O)c2ccc(C(=O)Nc3ccc(OC)cc3OC)cc2)c(OC)c1 | 85% (inactive)
31 | CCOC(=O)NC(N)=O | 105% (inactive) and 98.7% (inactive)
32 | C=CCCCCCCCCCOC(C)=O | 105% (inactive)
33 | Cc1ccc2cnc(N)c(C#Cc3cc(C(=O)Nc4ccc(CN5CCN(C)CC5)c(C(F)(F)F)c4)cnc3C)c2c1 | 15.5% (inactive)
34 | C#CC(F)(F)[C@]1(O)CC[C@H]2[C@@H]3CCC4=CC(=O)CCC4=C3[C@@H](c3ccc(C(C)=O)cc3)C[C@@]21C | 81.3% (inactive)
35 | C[C@H]1O[C@@H](O[C@H]2[C@@H](O)C[C@H](O[C@H]3[C@@H](O)C[C@H](O[C@H]4CC[C@]5(C)C6C[C@@H](O)[C@]7(C)[C@@H](C8=CC(=O)OC8)CC[C@]7(O)C6CC[C@@H]5C4)O[C@@H]3C)O[C@@H]2C)C[C@H](O)[C@@H]1O (stereo partly specified) | -61.7% (active)
36 | Cc1cn(-c2cc(NC(=O)c3cncc(C#Cc4cnc5ccc(O[C@H]6CCOC6)nn45)c3)cc(C(F)(F)F)c2)cn1 | 145% (inactive)
